Source: PubChem BioAssay (NCATS)
Results filed as inconclusive are left out. The source made the active and inactive calls. The call rests on the fitted dose curve; in most records, active means well fitted cell-killing curve with a large enough effect; inconclusive means small, poorly fitted or top-dose-only effect, or effect the other way; inactive means flat fitted curve, though single readings scatter.

Each compound was assayed on Tov112D (assay: Primary qHTS to identify gynecologic anti-cancer compounds using libraries of approved drugs and bioactive compounds (AID 1345084; further: nearly all actives have a fitted effect of over 55% in size)). Details: Gynecologic cancer cell panel viability, ATPlite luminescence, 48 h; series mostly up to 57.5 µM; activity change, negative = cytotoxicity: at the top concentration.
Outline: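 Cells, 1,000 per well, were allowed to settle for 16 h at 37 C before compound addition. Five concentrations were tested for 48 h, and viability was read by ATPlite luminescence after 15 min at room temperature.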
On the % scale 0 is the no-effect control and ±100 the full control effect.

**Q.** With O=C(Nc1ccn(Cc2ccc(O)cc2C(F)(F)F)n1)c1c(F)cccc1F as the compound, how does the “activity change, negative = cytotoxicity” value read?
**A.** 5.87% (inactive)

**Q.** For CC(O)C(C)n1ncn(-c2ccc(N3CCN(c4ccc(OCC5COC(Cn6cncn6)(c6ccc(Cl)cc6Cl)O5)cc4)CC3)cc2)c1=O (stereo not given), which “activity change, negative = cytotoxicity” value is on record?
**A.** 6.21% (inactive)

**Q.** CN(C)C(=O)Nc1cccc(-c2ccc(N(C)C)cc2)c1 was tested. Which “activity change, negative = cytotoxicity” value did it give?
**A.** -10.8% (inactive)

**Q.** For C[C@@H]1CCCN1CCc1cc2cc(-c3ccc(C#N)cc3)ccc2o1, which “activity change, negative = cytotoxicity” value is on record?
**A.** -3.14% (inactive)

**Q.** For Cc1cc(C(=O)Nc2cc(Nc3ccc4c(/C=C/c5ccccn5)n[nH]c4c3)ccc2F)n(C)n1, which “activity change, negative = cytotoxicity” value is on record?
**A.** -28.4% (inactive)

**Q.** For COc1nc2ccc(Br)cc2cc1[C@@H](c1ccccc1)[C@@](O)(CCN(C)C)c1cccc2ccccc12, which “activity change, negative = cytotoxicity” value is on record?
**A.** -7.81% (inactive)

**Q.** With C=C1CC[C@@H](O)[C@]2(C)C[C@H]3OC(=O)C(=C)[C@H]3CC12 (stereo not given in full) as the compound, how does the “activity change, negative = cytotoxicity” value read?
**A.** 2.36% (inactive)

**Q.** Which activity change, negative = cytotoxicity does the source give for C[C@@H]1O[C@@H](O[C@H]2[C@@H](OC(=O)[C@]34CCC(C)(C)CC3C3=CCC5[C@@]6(C)C[C@H](O)[C@H](O[C@@H]7O[C@H](CO)[C@@H](O)[C@H](O)[C@H]7O[C@@H]7OC[C@@H](O)[C@H](O)[C@H]7O)[C@@](C)(C(=O)O)C6CC[C@@]5(C)[C@]3(C)CC4)OC[C@H](O)[C@@H]2O)[C@H](O)[C@H](O)[C@H]1O[C@@H]1OC[C@@H](O)[C@H](O)[C@H]1O (stereo not given in full) here?
**A.** -12.7% [at 6.55 µM] (inactive)

**Q.** With COc1ccc(N2CCN(C(=O)c3cc4c(s3)-c3ccccc3S(=O)(=O)C4)CC2)cc1 as the compound, how does the “activity change, negative = cytotoxicity” value read?
**A.** -19.7% (inactive)

**Q.** C=C1/C(=C/C=C2\CCC[C@]3(C)[C@@H]([C@@H](C)OCCC(O)(CC)CC)CC[C@@H]23)C[C@@H](O)C[C@@H]1O was tested. Which “activity change, negative = cytotoxicity” value did it give?
**A.** 1.66% (inactive)
